The values that follow come from PubChem BioAssay (NCATS).

Activity calls are given as the source filed them. Calls follow the shape of the full dose curve.
Potency is read from the fitted curve at half-maximal effect.

For one assay, the target named is Catechol O-methyltransferase (Homo sapiens) (UniProt P21964). Put plainly: Confirmatory Screen for Target Class Profiling of Small Molecule Inhibitors of Methyltransferases (AID 1745852). As to activity change, negative = inhibition: % is scaled to controls: 0 for no effect and ±100 for the full control effect. Conditions: MTase-Glo luminescence, SAH detection, recombinant enzyme; measured here: COMT max response; stronger effect = lower value.
Catechol O-methyltransferase (Homo sapiens), sequence (P21964 whole entry, looked up): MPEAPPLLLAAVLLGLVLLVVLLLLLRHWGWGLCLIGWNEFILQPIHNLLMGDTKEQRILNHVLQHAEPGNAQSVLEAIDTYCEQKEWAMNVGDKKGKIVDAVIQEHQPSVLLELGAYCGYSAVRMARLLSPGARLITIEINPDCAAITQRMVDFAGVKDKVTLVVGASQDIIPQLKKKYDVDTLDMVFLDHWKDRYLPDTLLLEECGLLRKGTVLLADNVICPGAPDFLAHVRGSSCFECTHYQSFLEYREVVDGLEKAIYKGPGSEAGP
Regarding `C=CC(=O)Nc1cccc(Nc2nc(Nc3ccc(OCCOC)cc3)ncc2F)c1`, the activity is -40.1%.
With `CCn1c(-c2nonc2N)nc2c(C#CC(C)(C)O)ncc(OCC3CCCNC3)c21` (stereo unspecified), the activity was -1.89%.
As for `COc1c2c(c(C)c3c1C(=O)OC3)O[C@@]1(C)C[C@@H](OC(C)=O)[C@]34O[C@](OC)(CC[C@]3(C)[C@H]1C2)OC4(C)C`, the activity is -8.48%.

Another assay has as its target Guanidinoacetate N-methyltransferase (Homo sapiens) (UniProt Q14353). Described as above. Conditions: MTase-Glo luminescence, SAH detection, recombinant enzyme; activity change, negative = inhibition: at 57.3 µM (top of the series) unless noted; series mostly up to 57.3 µM.
As to `C=CC(=O)Nc1cccc(Nc2nc(Nc3ccc(OCCOC)cc3)ncc2F)c1`, the Potency is 27.1 µM (active).
As to `CCn1c(-c2nonc2N)nc2c(C#CC(C)(C)O)ncc(OCC3CCCNC3)c21` (stereo unspecified), the activity change, negative = inhibition is 0.279%.
Regarding `COc1c2c(c(C)c3c1C(=O)OC3)O[C@@]1(C)C[C@@H](OC(C)=O)[C@]34O[C@](OC)(CC[C@]3(C)[C@H]1C2)OC4(C)C`, the activity change, negative = inhibition came to 2.06% [at 29.8 µM].
